Source: PubChem BioAssay AID1220 (Sanford-Burnham Center for Chemical Genomics, 2008)
Hit rate of the full screen: of about 190,000 compounds, about 1,300 (0.68%) were called active. The entries come from a sample that favours actives as a whole. Values without a mark were called inactive. Rule as the data show it: active = inhibition above about 50%; inactive = the rest.

molecular target: Mannose-6-phosphate isomerase (Homo sapiens) (UniProt P34949); experiment: human PMI inhibitors, high substrate, primary screen, biochemical, fluorescence intensity, high mannose 6-phosphate (AID 1220); details: recombinant PMI enzyme, coupled fluorescence intensity; at 20 µM; stronger effect = higher value
Sequence (P34949 whole entry, looked up): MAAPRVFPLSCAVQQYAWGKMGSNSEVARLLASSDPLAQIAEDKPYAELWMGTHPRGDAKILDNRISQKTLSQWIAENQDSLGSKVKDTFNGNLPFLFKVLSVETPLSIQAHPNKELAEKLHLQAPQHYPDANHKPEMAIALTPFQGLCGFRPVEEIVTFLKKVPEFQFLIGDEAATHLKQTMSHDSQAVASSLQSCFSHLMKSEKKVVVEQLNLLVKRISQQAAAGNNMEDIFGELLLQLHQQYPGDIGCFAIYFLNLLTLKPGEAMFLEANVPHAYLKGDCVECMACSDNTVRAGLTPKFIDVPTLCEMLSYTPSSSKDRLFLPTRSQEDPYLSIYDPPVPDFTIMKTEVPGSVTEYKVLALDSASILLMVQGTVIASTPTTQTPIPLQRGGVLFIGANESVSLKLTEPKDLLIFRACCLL

| SMILES | inhibition |
| --- | --- |
| CCCCOc1ccc(Cc2c(COCC)[nH]c(=S)[nH]c2=O)cc1 | -4.9% |
| Cc1ccnc(NC(=O)C(C)n2cc([N+](=O)[O-])cn2)c1 (centres undefined) | -10.1% |
| Cc1ccc(S(=O)(=O)N2CCC(=O)N(CCOCc3cccc(F)c3)CC2)cc1 | 6.5% |
| Cc1ccc(NC(N)=S)cc1 | -4.6% |
| O=C(NC(=S)Nc1cccc2cccnc12)c1ccccc1 | 10% |
| O=C1CC(c2ccccc2)n2nc(NC(=O)c3cccnc3)nc2N1 (centres undefined) | -4.6% |
| CCOc1ccc(NC(=O)c2ccc(-n3cccn3)nc2)cc1 | 2.9% |
| Cc1cc(C)nc(SCc2ccc(C(=O)N/N=C/c3ccccc3C(=O)O)cc2)n1 | -6.2% |
| CCN1CCN(C2=CC3=CC(=C(C#N)C#N)CCC3CC2)CC1 (centres undefined) | 59.6% (active) |
| COc1ccc(-n2c(C)cc(/C=C/c3nc(O)c([N+](=O)[O-])c(=O)[nH]3)c2C)cc1 | 1.6% |
| O=S(=O)(NCCNc1ncc(C(F)(F)F)cc1Cl)C(F)(F)F | 6.3% |
| Oc1ccc(/C=N/NC(=S)Nc2cccnc2)c(O)c1 | -11.9% |
| CC(C)(C)C1CCc2c(sc(NC(=O)CSc3nnc(-c4ccccc4)o3)c2C#N)C1 (centres undefined) | 15.1% |
| Cc1ccc(NC(=O)CN(C)S(=O)(=O)c2cccc3cccnc23)cc1 | 15.3% |
| COc1cc(C)ccc1OCCOCCOc1cccc2ccc(C)nc12 | 8.5% |
| S=C(Nc1ccc(Cl)cc1)Nc1ccc2cn[nH]c2c1 | 56.6% (active) |
| O=C(NCCCN1CCCC1=O)C1CCCO1 (centres undefined) | 5.1% |
| O=C(NCc1cccnc1)c1ccc(COc2cccc3ccccc23)o1 | 53.2% (active) |
| COc1ccc(C)cc1NC(=O)CN(C)S(=O)(=O)c1cccs1 | 1.9% |
| Cc1c(C)c2ccc(OS(C)(=O)=O)c(C)c2oc1=O | -10.6% |
| CCOc1ccc(S(=O)(=O)Nc2ccc(O)c(Sc3ncn[nH]3)c2)cc1 | 2.5% |
| O=C(NC(=S)N1CCN(Cc2ccccc2)CC1)c1cccnc1 | 58.4% (active) |
| COC(=O)c1ccc2c(=O)n(CC3CCCO3)c(SCC(=O)NCCc3ccc(S(N)(=O)=O)cc3)nc2c1 (centres undefined) | -2.9% |
| COc1ccc(CNCC(O)(c2ccccc2)c2ccccc2)cc1OC | -0.4% |
| Cc1ccc(Cl)cc1NC(=O)C1CCCN(S(=O)(=O)c2c(C)noc2C)C1 (centres undefined) | 50.2% (active) |
| Cc1ccc(S(=O)(=O)Nc2ccc(O)c(Sc3ncn[nH]3)c2)cc1 | 27.6% |
| O/N=C1/CCSc2ccccc21 | 9.7% |
| CCCC(=O)NC(c1ccc(N(C)C)cc1)c1c(O)ccc2ccccc12 (centres undefined) | 54.8% (active) |
| COC(=O)CCc1c(C)c(C(=O)c2ccc(F)cc2)c2ccccn12 | 6.2% |
